According to the supplement of paper PMC12350171:
Where a name gives a salt, the structure may show the parent alone.

System: Haemophilus parainfluenzae
Experiment: growth AUC normalised to DMSO control (fraction of control); higher = less growth inhibition, active = hit call of the paper
Settings: 20 µM;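 active = AUC significantly below DMSO controls by Student t-fit with adjusted P under 0.01; inactive = not significantly reduced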
Method in brief: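 For the AUC endpoint, growth curves were integrated by the trapezoidal rule up to the exponential-to-stationary transition and normalised to DMSO controls on the same plate. The curves came from OD578 readings taken hourly for 24 h, in three biological replicates. Pathogens had been passaged anaerobically twice and inoculated at an OD578 of 0.01 into pre-reduced mGAM plates carrying 20 μM compound and 1% DMSO, sealed with breathable membranes. Medium for Haemophilus parainfluenzae also contained hemin and NAD.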

SMILES	growth AUC normalised to DMSO control
CCN(CC)CCc1nc(-c2ccccc2)no1 [Oxolamine citrate salt]	1.05 (inactive)
CC[C@@H]1C(=O)OC[C@@H]1Cc1cncn1C [Pilocarpine nitrate]	0.981 (inactive)
CC(=O)Nc1c(I)c(C(=O)N[C@H]2C(O)O[C@H](CO)[C@@H](O)[C@@H]2O)c(I)c(N(C)C(C)=O)c1I (some centres undefined) [Metrizamide]	0.984 (inactive)
CCN1CCC[C@H]1CNC(=O)c1c(O)c(Cl)cc(Cl)c1OC [Raclopride]	0.944 (inactive)
O=C1c2ccccc2S(=O)(=O)N1CCCCN1CCN(c2ncccn2)CC1 [Ipsapirone]	0.979 (inactive)
Cn1c(=O)c2c(ncn2CC2OCCO2)n(C)c1=O [Doxofylline]	1.02 (inactive)
NS(=O)(=O)c1cc2c(cc1Cl)NC(CC1CCCC1)NS2(=O)=O (centres undefined) [Cyclopenthiazide]	0.982 (inactive)
CCOC(=O)[N-]c1c[n+](N2CCOCC2)no1 [Molsidomine]	1.03 (inactive)
COCC(=O)Nc1c(I)c(C(=O)NCC(O)CO)c(I)c(C(=O)N(C)CC(O)CO)c1I (centres undefined) [Iopromide]	1.03 (inactive)
COC1=C(OC)C(=O)C(CCCCCCCCCCO)=C(C)C1=O [Idebenone]	1.04 (inactive)
Cc1cccc(N(C)C(=S)Oc2ccc3ccccc3c2)c1 [Tolnaftate]	1 (inactive)
NC12CC3CC(CC(C3)C1)C2 [Adamantamine fumarate]	1.05 (inactive)
CO/N=C(\C(=O)N[C@@H]1C(=O)N2C(C(=O)O)=C(COC(N)=O)CS[C@H]12)c1ccco1 [Cefuroxime sodium salt]	0.0255 (active)
O=C1NCN(c2ccccc2)C12CCN(CCCC(c1ccc(F)cc1)c1ccc(F)cc1)CC2 [Fluspirilene]	1.05 (inactive)
CC[C@H](C)C(=O)O[C@H]1C[C@@H](C)C=C2C=C[C@H](C)[C@H](CC[C@@H]3C[C@@H](O)CC(=O)O3)[C@H]21 [Lovastatin]	0.984 (inactive)
CC(Cc1cccc(C(F)(F)F)c1)NCCOC(=O)c1ccccc1 (centres undefined) [Benfluorex]	0.93 (inactive)
CN(C)CCN(Cc1ccc(Cl)cc1)c1ccccn1 [Chloropyramine hydrochloride]	1.03 (inactive)

SMILES	growth AUC normalised to DMSO control
O=C(CCCCCCC(=O)Nc1ccccc1)NO [Vorinostat]	1.07 (inactive)
COc1cc(NC(C)CCCN)c2ncccc2c1 (centres undefined) [Primaquine diphosphate]	1.08 (inactive)
NS(=O)(=O)c1cc2c(cc1C(F)(F)F)NC(Cc1ccccc1)NS2(=O)=O (centres undefined) [Bendroflumethiazide]	1.02 (inactive)
COc1ccc(/C=C/C(=O)Nc2ccccc2C(=O)O)cc1OC [Tranilast]	1.01 (inactive)
CCOC(=O)C1=C(COCCN)NC(C)=C(C(=O)OC)C1c1ccccc1Cl (centres undefined) [Amlodipine]	0.989 (inactive)
CCCCOc1ccc(OCCCN2CCOCC2)cc1 [Pramoxine hydrochloride]	0.936 (inactive)
CNCC(O)c1ccc(O)c(O)c1 (centres undefined) [Racepinephrine hydrochloride]	1.06 (inactive)
NC(=O)c1cccnc1 [Nicotinamide]	1.04 (inactive)
Nc1ccn([C@@H]2CS[C@H](CO)O2)c(=O)n1 [Lamivudine]	0.999 (inactive)
CC(COc1ccccc1)N(CCCl)Cc1ccccc1 (centres undefined) [Phenoxybenzamine hydrochloride]	1.01 (inactive)
CCCCC1C(=O)N(c2ccccc2)N(c2ccccc2)C1=O [Phenylbutazone]	1.02 (inactive)
CC(C)(Sc1cc(C(C)(C)C)c(O)c(C(C)(C)C)c1)Sc1cc(C(C)(C)C)c(O)c(C(C)(C)C)c1 [Probucol]	1.01 (inactive)
CN1CCC(=C2c3ccccc3Sc3ccccc32)CC1 [Pimethixene maleate]	0.908 (inactive)
CC(=O)OCC(CCn1cnc2cnc(N)nc21)COC(C)=O [Famciclovir]	1.02 (inactive)
COCCOC(=O)C1=C(C)NC(C)=C(C(=O)OC(C)C)C1c1cccc([N+](=O)[O-])c1 (centres undefined) [Nimodipine]	0.959 (inactive)
COc1ccc(C(=O)c2ccccc2)c(O)c1 [Oxybenzone]	1.06 (inactive)
CO[C@H]1C[C@H](O[C@H]2[C@H](C)[C@@H](O[C@@H]3O[C@H](C)C[C@H](N(C)C)[C@H]3OC(C)=O)[C@@H](C)C[C@@]3(CO3)C(=O)[C@H](C)[C@@H](OC(C)=O)[C@@H](C)[C@@H](C)OC(=O)[C@@H]2C)O[C@@H](C)[C@@H]1OC(C)=O [Troleandomycin]	0.921 (inactive)
